# Measurements as given in PubChem BioAssay (Tox21).
# Records with an inconclusive call do not appear. Active and inactive are the calls of the source. Calls come from the whole dose curve; as a rule, active = well fitted cell-killing curve with a large enough effect in the repeat runs; inconclusive = weak or mixed curves, or effect the other way; inactive = flat fitted curve, though single readings scatter.
# Test: qHTS RealTime-Glo MT Cell Viability Assay in HepG2 cells - 40 hour (AID 1224870); note: nearly all actives have a fitted effect of over 50% in size
# Details: RealTime-Glo luminescence; series mostly up to 76.8 µM; activity change, negative = cytotoxic: at the top concentration
# Description: National Center for Advancing Translational Sciences [NCATS]
# NIH Chemical Genomics Center [NCGC]
# U.S. Environmental Protection Agency [EPA]
# National Institutes of Environmental Health Sciences [NIEHS]
# National Toxicology Program [NTP]
# U.S. Food and Drug Administration [FDA]
# Measure of cell viability is critical in the cell-base assay. Analysis of cell viability is necessary for the characterization of cell responses to cytotoxic drugs and environmental stress. A RealTime-Glo MT Cell Viability Assay to monitor cell viability in real time of continues cell culture during 40 hours of compound treatment was used to screen Tox21 10K library compounds in HepG2 cells. The RealTime-Glo MT Cell Viability Assay is a nonlytic, homogeneous, bioluminescent method to measure cell viability in real time using a simple, plate-based method. The assay involves adding NanoLuc luciferase and a cell-permeant prosubstrate to cells in culture. Viable cells reduce the proprietary prosubstrate to generate a substrate for NanoLuc luciferase. This substrate diffuses from cells into the surrounding culture medium, where it is rapidly used by the NanoLuc Enzyme to produce a luminescent signal. The signal correlates with the number of viable cells, making the assay well suited for cytotoxicity studies.
# Tox21 Assay Protocol Summary:
# The mixture of HepG2 cell suspension and reagents were dispensed at 600cells/6 ul/well in 1536-well tissue culture treated black solid bottom plates using a Multidrop dispenser. After the assay plates were incubated at a 37 C/5% CO2 incubator for 5 hours, 23 nL of compounds dissolved in DMSO, positive and negative controls was transferred to the assay plate by a pintool work station. The plates were incubated at 37 C for 40 hours. The luminescence intensity were measured at 0h, 8h, 16h, 24h, 32h and 40h time points using ViewLux plate reader during compound treatment.
# % is set by controls: 0 for no effect and ±100 for the full control effect; potency is the fitted concentration of half-maximal effect.
Compound,"activity change, negative = cytotoxic",Potency
CCC(C)(C)c1cc(O)c(C(C)(C)CC)cc1O,-19.5% (inactive),
C=C1C(C)(C)[C@@]2(Cl)C(Cl)[C@]1(Cl)C(Cl)(Cl)C2(Cl)Cl (stereo not given in full),-24.5% (inactive),
C=C(C)C(=O)OCCC[Si](Cl)(Cl)Cl,0.0883% (inactive),
ClC/C=C\CCl,-2.1% (inactive),
Cn1cccc1,0.655% (inactive),
COc1cc(C(=O)NS(=O)(=O)c2ccccc2C)ccc1Cc1cn(C)c2ccc(NC(=O)OC3CCCC3)cc12,0.537% [at 35.3 µM] (inactive),
OCCC(O)CO (stereo not given),-12% (inactive),
CCN=C1C=CC(=C(c2ccc(N(CC)CC)cc2)c2ccc(N(CC)CC)cc2)c2ccccc21,,19.4 µM (active)
C/C=C/C=N/NC(=O)c1ccncc1,-5.71% [at 35.3 µM] (inactive),
C/C=C/c1ccc(OC)c(OC)c1,4.41% (inactive),
CCCC(C)CCC(C)=O (stereo not given),-2.07% (inactive),
NC(=O)c1ccccc1N,-0.886% (inactive),
CC(=O)c1ccccc1N,-1.36% (inactive),
C/C=C/CO,-1.15% (inactive),
CC(C)N=C(N)/N=C(\N)Nc1ccc(Cl)cc1,-5.69% [at 35.3 µM] (inactive),
O=S(=O)(O)CCCN1CCOCC1,1.32% (inactive),
O=C1OC(OC(=O)c2cccnc2Nc2cccc(C(F)(F)F)c2)c2ccccc21 (stereo not given),2.4% [at 35.3 µM] (inactive),
Clc1ccc(C(Cn2ccnc2)OCc2c(Cl)cccc2Cl)c(Cl)c1 (stereo not given),-20.1% [at 35.3 µM] (inactive),
O=C(O)CCCCCCC(=O)O,-0.789% (inactive),
CC=O,,32.3 µM (active)

Compound,"activity change, negative = cytotoxic",Potency
Oc1ccc(-c2ccccc2)c(Cl)c1,-11.1% (inactive),
C=C(c1ccc(C(=O)O)cc1)c1cc2c(cc1C)C(C)(C)CCC2(C)C,-12.7% [at 35.3 µM] (inactive),
c1cc2c3c(c1)ccc1cccc(c13)C2,0.941% (inactive),
CC1=C(/C=C/C(C)=C/C=C/C(C)=C/C(=O)Nc2ccc(O)cc2)C(C)(C)CCC1,-21.8% (inactive),
CC(C)c1cccc(C(C)C)c1N1C(=O)c2ccc(O)cc2C1=O,,43.6 µM (active)
O=C1Nc2ccc(Cl)cc2[C@@](C#CC2CC2)(C(F)(F)F)O1,-21.1% [at 35.3 µM] (inactive),
Cc1c(C)n(Cc2ccccc2)c2ccc(C(=O)OCCN(C)C)cc12,,23.9 µM (active)
CO[Si](CCCNCCNCCN)(OC)OC,20.8% (inactive),
CCCCCCCC/C=C\CCCCCCCC(=O)NCc1ccc(O)c(OC)c1,-2.07% [at 35.3 µM] (inactive),
CCCCCCCCCCCCN(CCO)CCO,,38.7 µM (active)
COc1ccccc1OCCNCC(O)COc1cccc2[nH]c3ccccc3c12 (stereo not given),,23.9 µM (active)
COc1cccc(OC)c1O,0.406% (inactive),
c1ccc(Nc2cccc3ccccc23)cc1,,inactive
CNC(=S)NN,-7.23% (inactive),
CCCC(=O)OCC(COC(=O)CCC)OC(=O)CCC,-1.85% (inactive),
C=CC/C=C/C/C=C/C/C=C/C,7.93% (inactive),
Clc1ccccc1CN1CCc2sccc2C1,1.43% [at 35.3 µM] (inactive),
CCc1ccc(C)nc1,24.4% (inactive),
C=CC(C)(CCC=C(C)C)OC(=O)/C=C/c1ccccc1 (stereo not given),-10.7% (inactive),
CO[C@H]1C=CO[C@@]2(C)Oc3c(C)c(O)c4c(O)c(cc(O)c4c3C2=O)NC(=O)/C(C)=C\C=C/[C@H](C)[C@H](O)[C@@H](C)[C@@H](O)[C@@H](C)[C@H](OC(C)=O)[C@@H]1C,-16.4% (inactive),
